Test results reported in PubChem BioAssay AID1159580 (chemical genetic matrix, 2015).
Several values for one entry are separate records, joined by “and”; a condition that tells them apart may be missing. Identical values can stand only once. About 2,000 (36%) of roughly 5,500 compounds were called active. Another 18% or so got no clear call; they are omitted. Rule as the data show it: active = normalized growth mostly below about 0.91 (no sharp cut-off); inconclusive = no clear call, values can overlap the other calls; inactive = mostly above about 0.92. The list shows a part of the results.

Assay: chemical genetic growth profiling, strain panel (AID 1159580);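 also: tested at 20 µM; growth read once vehicle control cultures reached saturation at 30 °C; 1 = growth at the plate median or of vehicle wells; lower values mean less growth of the strain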
Details: growth OD

Measured: normalized growth

NC(N)=Nc1nc(CSCCC(N)=NS(N)(=O)=O)cs1
inactive: S. cerevisiae deletion strains, locus YKL009W, strain mrt4, stronger effect = lower value 1.04 | S. cerevisiae deletion strains, locus YKL068W, stronger effect = lower value 1.01 | S. cerevisiae deletion strains, locus YKL085W, strain MDH1 (second series), stronger effect = lower value 0.987 | S. cerevisiae deletion strains, locus YKL085W, strain MDH1, stronger effect = lower value 0.987 | S. cerevisiae deletion strains, locus YKL160W, strain elf1, stronger effect = lower value 0.974 | S. cerevisiae deletion strains, locus YKL190W, strain CNB1, stronger effect = lower value 1 | S. cerevisiae deletion strains, locus YKR001C, strain vps1, stronger effect = lower value 1.01 | S. cerevisiae deletion strains, locus YKR026C, strain gcn3, stronger effect = lower value 0.981 | S. cerevisiae deletion strains, locus YKR091W, strain srl3, stronger effect = lower value 0.97 | S. cerevisiae deletion strains, locus YLL001W, strain dnm1, stronger effect = lower value 0.933 | S. cerevisiae deletion strains, locus YLL026W, stronger effect = lower value 0.992 | S. cerevisiae deletion strains, locus YLL041C, strain sdh2, stronger effect = lower value 0.995 | S. cerevisiae deletion strains, locus YLR027C, strain aat2, stronger effect = lower value 0.987 | S. cerevisiae deletion strains, locus YLR039C, strain RIC1, stronger effect = lower value 0.979 | S. cerevisiae deletion strains, locus YLR058C, strain SHM2, stronger effect = lower value 1.02 | S. cerevisiae deletion strains, locus YLR102C, strain apc9, stronger effect = lower value 1.01 | S. cerevisiae deletion strains, locus YLR113W, strain HOG1, stronger effect = lower value 0.97 | S. cerevisiae deletion strains, locus YLR221C, strain rsa3, stronger effect = lower value 0.99 | S. cerevisiae deletion strains, locus YLR258W, strain gsy2, stronger effect = lower value 0.998 | S. cerevisiae deletion strains, locus YLR262C, strain YPT6 (second series), stronger effect = lower value 0.961 | S. cerevisiae deletion strains, locus YLR262C, strain YPT6, stronger effect = lower value 0.979 | S. cerevisiae deletion strains, locus YLR268W, strain sec22, stronger effect = lower value 1.05 | S. cerevisiae deletion strains, locus YLR320W, strain mms22, stronger effect = lower value 1.01 | S. cerevisiae deletion strains, locus YLR330W, strain CHS5, stronger effect = lower value 0.996 | S. cerevisiae deletion strains, locus YLR342W, strain FKS1 (second series), stronger effect = lower value 1.02 | S. cerevisiae deletion strains, locus YLR342W, strain FKS1, stronger effect = lower value 0.983 | S. cerevisiae deletion strains, locus YLR357W, strain rsc2, stronger effect = lower value 1.04 | S. cerevisiae deletion strains, locus YLR370C, strain arc18, stronger effect = lower value 0.972 | S. cerevisiae deletion strains, locus YLR371W, strain rom2, stronger effect = lower value 1.01 | S. cerevisiae deletion strains, locus YLR384C, strain iki3, stronger effect = lower value 0.963 | S. cerevisiae deletion strains, locus YLR418C, strain cdc73, stronger effect = lower value 0.999 | S. cerevisiae deletion strains, locus YML016C, strain PPZ1, stronger effect = lower value 0.997 | S. cerevisiae deletion strains, locus YML032C, strain rad52, stronger effect = lower value 1.02 | S. cerevisiae deletion strains, locus YML120C, strain ndi1, stronger effect = lower value 0.977 | S. cerevisiae deletion strains, locus YML124C, strain tub3, stronger effect = lower value 1 | S. cerevisiae deletion strains, locus YMR058W, strain fet3, stronger effect = lower value 0.991 | S. cerevisiae deletion strains, locus YMR078C, strain ctf18, stronger effect = lower value 1.02 | S. cerevisiae deletion strains, locus YMR125W, strain sto1, stronger effect = lower value 0.956 | S. cerevisiae deletion strains, locus YMR129W, stronger effect = lower value 0.99 | S. cerevisiae deletion strains, locus YMR205C, strain PFK2, stronger effect = lower value 0.988 | S. cerevisiae deletion strains, locus YMR223W, strain ubp8, stronger effect = lower value 1.01 | S. cerevisiae deletion strains, locus YMR231W, strain pep5, stronger effect = lower value 0.971 | S. cerevisiae deletion strains, locus YMR263W, strain SAP30, stronger effect = lower value 1.01 | S. cerevisiae deletion strains, locus YMR307W, strain GAS1, stronger effect = lower value 0.95 | S. cerevisiae deletion strains, locus YNL067W, strain RPL9B, stronger effect = lower value 1.01 | S. cerevisiae deletion strains, locus YNL071W, strain lat1, stronger effect = lower value 0.996 | S. cerevisiae deletion strains, locus YNL128W, strain TEP1, stronger effect = lower value 1.01 | S. cerevisiae deletion strains, locus YNL153C, strain GIM3, stronger effect = lower value 1.01 | S. cerevisiae deletion strains, locus YNL175C, strain NOP13, stronger effect = lower value 1.01 | S. cerevisiae deletion strains, locus YNL183C, strain NPR1, stronger effect = lower value 0.931 | S. cerevisiae deletion strains, locus YNL197C, strain WHI3, stronger effect = lower value 1.01 | S. cerevisiae deletion strains, locus YNL209W, strain ssb2, stronger effect = lower value 0.993 | S. cerevisiae deletion strains, locus YNL224C, strain SQS1, stronger effect = lower value 0.986 | S. cerevisiae deletion strains, locus YNL233W, strain BNI4, stronger effect = lower value 1.01 | S. cerevisiae deletion strains, locus YNL248C, strain rpa49, stronger effect = lower value 0.994 | S. cerevisiae deletion strains, locus YNL250W, strain rad50, stronger effect = lower value 1 | S. cerevisiae deletion strains, locus YNL271C, strain bni1, stronger effect = lower value 1.01 | S. cerevisiae deletion strains, locus YNL298W, strain CLA4, stronger effect = lower value 1.02 | S. cerevisiae deletion strains, locus YNL307C, strain MCK1, stronger effect = lower value 1.01 | S. cerevisiae deletion strains, locus YNL322C, strain KRE1 (second series), stronger effect = lower value 0.963 | S. cerevisiae deletion strains, locus YNL322C, strain KRE1, stronger effect = lower value 1 and 1.01 | S. cerevisiae deletion strains, locus YNR049C, strain mso1, stronger effect = lower value 0.972 | S. cerevisiae deletion strains, locus YNR052C, strain pop2, stronger effect = lower value 1.02 | S. cerevisiae deletion strains, locus YOL006C, strain TOP1, stronger effect = lower value 1.06 | S. cerevisiae deletion strains, locus YOL012C, strain htz1 0.851 | S. cerevisiae deletion strains, locus YOL147C, strain pex11, stronger effect = lower value 1.01 | S. cerevisiae deletion strains, locus YOR001W, strain rrp6, stronger effect = lower value 0.972 | S. cerevisiae deletion strains, locus YOR061W, strain CKA2, stronger effect = lower value 1 | S. cerevisiae deletion strains, locus YOR069W, strain VPS5, stronger effect = lower value 1.01 | S. cerevisiae deletion strains, locus YOR070C, strain gyp1, stronger effect = lower value 0.982 | S. cerevisiae deletion strains, locus YOR080W, strain dia2, stronger effect = lower value 0.97 | S. cerevisiae deletion strains, locus YOR083W, strain WHI5 (second series), stronger effect = lower value 0.992 | S. cerevisiae deletion strains, locus YOR083W, strain WHI5, stronger effect = lower value 0.965 | S. cerevisiae deletion strains, locus YOR106W, strain vam3, stronger effect = lower value 0.96 | S. cerevisiae deletion strains, locus YOR136W, strain idh2, stronger effect = lower value 1 | S. cerevisiae deletion strains, locus YOR144C, strain elg1, stronger effect = lower value 1.01 | S. cerevisiae deletion strains, locus YOR184W, strain ser1, stronger effect = lower value 1 | S. cerevisiae deletion strains, locus YOR231W, strain MKK1, stronger effect = lower value 0.959 | S. cerevisiae deletion strains, locus YOR265W, strain rbl2, stronger effect = lower value 0.986 | S. cerevisiae deletion strains, locus YOR270C, strain vph1, stronger effect = lower value 0.966 | S. cerevisiae deletion strains, locus YOR290C, strain snf2, stronger effect = lower value 1 | S. cerevisiae deletion strains, locus YOR316C, strain cot1, stronger effect = lower value 1 | S. cerevisiae deletion strains, locus YPL051W, strain arl3, stronger effect = lower value 0.99 | S. cerevisiae deletion strains, locus YPL055C, strain LGE1, stronger effect = lower value 0.97 | S. cerevisiae deletion strains, locus YPL078C, strain atp4, stronger effect = lower value 0.968 | S. cerevisiae deletion strains, locus YPL106C, strain sse1, stronger effect = lower value 0.999 | S. cerevisiae deletion strains, locus YPL240C, strain hsp82, stronger effect = lower value 1 | S. cerevisiae deletion strains, locus YPL241C, strain CIN2, stronger effect = lower value 0.997 and 1.01 | S. cerevisiae deletion strains, locus YPL256C, strain CLN2, stronger effect = lower value 0.961 | S. cerevisiae deletion strains, locus YPR119W, strain clb2, stronger effect = lower value 1 | S. cerevisiae deletion strains, locus YPR141C, strain kar3, stronger effect = lower value 1 | S. cerevisiae deletion strains, locus YPR163C, strain tif3, stronger effect = lower value 1.02 | S. cerevisiae deletion strains, locus YPR167C, strain met16, stronger effect = lower value 1.01 | S. cerevisiae deletion strains, strain wtn01, stronger effect = lower value 1.02 | S. cerevisiae strains, strain wild type, stronger effect = lower value 1
